# Results: PubChem BioAssay (Tox21)
# A number with no mark means an inactive call. Inconclusive results are not listed. Where a call stands in place of a potency, no number is given. The source made the active and inactive calls. Unless noted, calls come from the whole dose curve; as a rule, active = well fitted curve in the direction sought with a large enough effect in the repeat runs; inconclusive = weak or mixed curves; inactive = no such curve, though single readings can be large; an effect the other way counts as inactive or inconclusive.
# Experiments:
# [1] = qHTS assay for small molecules that induce genotoxicity in human embryonic kidney cells expressing luciferase-tagged ATAD5 (AID 651632); note: nearly all actives have a fitted effect of over 15% in size
# Outline: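 Reporter cells (HEK293T) express luciferase-tagged ATAD5, a protein that accumulates after DNA damage. Treat 16 hr at 37C/5% CO2, add Amplite, wait 30 min at RT, and read luminescence.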
# [2] = qHTS assay for small molecules that induce genotoxicity in human embryonic kidney cells expressing luciferase-tagged ATAD5 - cell viability (AID 651634; calls by dose curve; note: nearly all actives have a fitted effect of over 25% in size)
# Outline: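 Seeding of 2,000 HEK293T ATAD5-luciferase cells per well preceded pin-tool compound transfer. Plates sat 15.5 hr at 37C under 5% CO2, then fluorescence was read after 30 min with CellTiter-Fluor.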
# [3] = qHTS assay for small molecule disruptors of the mitochondrial membrane potential - cell viability (AID 720634; calls by dose curve;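 note: human HepG2 liver cancer cells; series mostly up to about 83 µM; nearly all actives have a fitted effect of over 20% in size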)
# Outline: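 Measuring cytotoxicity alongside mitochondrial potential, the screen quantified ATP by luminescence in HepG2 cells after 1 hr compound incubation and a 30 min room-temperature CellTiter-Glo step.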
# [4] = qHTS assay to test for compound auto fluorescence at 590 nm (red) in HepG2 cells (AID 720674)
# Outline: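 Intrinsic compound fluorescence in the red window (Ex/Em 540/590 nm) is measured in attached HepG2 cells exposed for 1 hr, DMSO vehicle as baseline, benchmarked to Rose Bengal sodium.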
# [5] = qHTS assay to test for compound auto fluorescence at 535 nm (green) in HepG2 cells (AID 720675)
# [6] = qHTS assay to test for compound auto fluorescence at 460 nm (blue) in HEK293 cells (AID 720678)
# Outline: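 Blue read-out at excitation 405 nm and emission 460 nm follows overnight compound exposure of HEK293 cells at 37C in 5% CO2. Activity is given as auto fluorescence equivalency to triamterene.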
# [7] = qHTS assay to test for compound auto fluorescence at 590 nm (red) in HEK293 cells (AID 720679)
# Outline: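 Red channel, Ex/Em 540/590nm; signal expressed as equivalency to Rose Bengal sodium. HEK293, 2,000 cells/well, 10% dialyzed FBS; 23 nL compound pinned after 4-5 hr attachment; overnight 37C/5% CO2 before reading.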
# [8] = qHTS assay to test for compound auto fluorescence at 535 nm (green) in HEK293 cells (AID 720680)
# [9] = qHTS assay to test for compound auto fluorescence at 460 nm (blue) in HEK293 cell free culture (AID 720681)
# Outline: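 Test compounds were pinned into cell-free culture medium (DMEM with 10% FBS) and fluorescence was read directly at Ex/Em 405/460 nm. Signals were expressed as fluorescence equivalents of triamterene, with DMSO vehicle as control.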
# [10] = qHTS assay to test for compound auto fluorescence at 535 nm (green) in HEK293 cell free culture (AID 720682)
# Outline: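 Steps: dispense DMEM/10% FBS into empty wells; pin in compound or DMSO; measure fluorescence at 485/535 nm. Values are fluorescein equivalents.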
# [11] = qHTS assay to test for compound auto fluorescence at 590 nm (red) in HEK293 cell free culture (AID 720683)
# Outline: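 Tox21 10K library compounds were pinned into cell-free DMEM with 10% FBS and fluorescence was read at excitation 540 nm. Activity is expressed as Rose Bengal sodium equivalency.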
# [12] = qHTS assay to test for compound auto fluorescence at 590 nm (red) in HepG2 cell free culture (AID 720684)
# Outline: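 Measured in medium alone (MEM containing 10% FBS) following pintool addition of compound; emission at 590 nm with 540 nm excitation, referenced to Rose Bengal sodium.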
# [13] = qHTS assay to test for compound auto fluorescence at 460 nm (blue) in HepG2 cell free culture (AID 720685)
# Outline: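 Compound (23 nL) or DMSO pinned into cell-free MEM with 10% FBS; blue fluorescence read at 405/460 nm excitation/emission, expressed as auto-fluorescence equivalency to triamterene.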
# [14] = qHTS assay to test for compound auto fluorescence at 535 nm (green) in HepG2 cell free culture (AID 720686)
# [15] = qHTS assay to test for compound auto fluorescence at 460 nm (blue) in HepG2 cells (AID 720687)
# Outline: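 Cells (2,000/well in MEM with 10% FBS) attached overnight at 37 C, then were exposed to compound or DMSO for 1 hr at 37 C, 5% CO2. Fluorescence read at Ex/Em 405/460 nm, expressed as triamterene-equivalent signal.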
# [16] = biological target: Glucocorticoid receptor (Homo sapiens) (UniProt P04150); assay: qHTS assay to identify small molecule agonists of the glucocorticoid receptor (GR) signaling pathway (AID 720691; active = well fitted activation curve with a large enough effect in the signal ratio in the repeat runs, not every such curve was filed as active; the % refers to the signal ratio)
# Outline: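 Reporter read-out: fluorescence intensity following 2 h room-temperature LiveBLAzer B/G FRET substrate loading. Prior step: GR-bla HeLa cells held 4 h, then treated 18 h at 37 C.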
# [17] = biological target: Glucocorticoid receptor (Homo sapiens) (UniProt P04150); assay: qHTS assay to identify small molecule antagonists of the glucocorticoid receptor (GR) signaling pathway (AID 720692; active = well fitted inhibition curve with a large enough effect in the signal ratio in the repeat runs, not every such curve was filed as active; the % refers to the signal ratio)
# Outline: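 Dexamethasone (5 nM final) stimulated a stably integrated GRE-beta-lactamase reporter in HeLa cells during 18 h co-incubation with compounds; signal was quantified as fluorescence intensity of B/G FRET substrate after 2 h.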
# [18] = qHTS assay for small molecule disruptors of the mitochondrial membrane potential (AID 720635); note: potency is the fitted concentration of half-maximal effect
# Outline: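 HepG2 cells (2,000/well) attached overnight at 37C, then took compound for 1 hr at 37C, 5% CO2. Mito-MPS dye was added for 30 min; fluorescence was read at 490/535 nm (monomers) and 540/590 nm (aggregates).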
# [19] = qHTS assay for small molecule agonists of the p53 signaling pathway - cell viability (AID 651633; calls by dose curve;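 note: p53RE-bla HCT reporter cells with a stable beta-lactamase p53 reporter; series mostly up to about 83 µM; nearly all actives have a fitted effect of over 30% in size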)
# Outline: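 p53RE-bla cells, seeded at 4,000 per well and rested 5 h at 37 C/5% CO2, received compounds in DMSO for 16 h at 37 C. CellTiter-Glo was then added, and luminescence was read after 30 min at room temperature to gauge cytotoxicity.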
# Sequence of Glucocorticoid receptor (Homo sapiens) (P04150 whole entry, looked up): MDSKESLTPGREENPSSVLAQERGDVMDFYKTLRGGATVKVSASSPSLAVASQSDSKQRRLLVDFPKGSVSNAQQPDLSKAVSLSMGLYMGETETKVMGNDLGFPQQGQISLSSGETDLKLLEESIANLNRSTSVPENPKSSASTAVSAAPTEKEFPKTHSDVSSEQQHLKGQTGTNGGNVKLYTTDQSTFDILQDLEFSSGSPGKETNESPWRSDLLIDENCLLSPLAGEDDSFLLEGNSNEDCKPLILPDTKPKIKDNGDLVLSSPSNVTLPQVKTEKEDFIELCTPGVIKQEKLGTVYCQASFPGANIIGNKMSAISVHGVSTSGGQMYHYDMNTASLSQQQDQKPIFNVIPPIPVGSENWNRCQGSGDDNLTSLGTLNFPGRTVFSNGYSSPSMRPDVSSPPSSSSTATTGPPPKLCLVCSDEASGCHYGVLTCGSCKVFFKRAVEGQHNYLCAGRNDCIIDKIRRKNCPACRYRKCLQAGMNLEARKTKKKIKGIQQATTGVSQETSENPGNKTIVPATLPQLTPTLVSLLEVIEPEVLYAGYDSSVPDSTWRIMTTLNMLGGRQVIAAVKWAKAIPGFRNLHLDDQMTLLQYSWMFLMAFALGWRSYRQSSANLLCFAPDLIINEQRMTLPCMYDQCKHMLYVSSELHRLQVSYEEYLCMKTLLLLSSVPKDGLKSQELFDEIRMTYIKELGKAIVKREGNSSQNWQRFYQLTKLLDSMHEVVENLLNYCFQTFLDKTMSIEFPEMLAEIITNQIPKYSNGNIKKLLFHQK
compound,measurement,setting,value
OC(CCN1CCCCC1)(c1ccccc1)C1CCCCC1 (stereo not drawn),Potency,[1],inactive
same,Potency,[2],inactive
same,Potency,[3],inactive
same,outcome,[4],inactive
same,outcome,[5],inactive
same,Potency,[6],inactive
same,outcome,[7],inactive
same,outcome,[8],inactive
same,Potency,[9],inactive
same,outcome,[10],inactive
same,outcome,[11],inactive
same,outcome,[12],inactive
same,Potency,[13],inactive
same,outcome,[14],inactive
same,Potency,[15],inactive
NCCCN(CCO)CCO,Potency,[1],inactive
same,Potency,[3],inactive
same,outcome,[4],inactive
same,outcome,[5],inactive
same,Potency,[6],inactive
same,outcome,[7],inactive
same,outcome,[8],inactive
same,Potency,[9],inactive
same,outcome,[10],inactive
same,outcome,[11],inactive
same,outcome,[12],inactive
same,Potency,[13],inactive
same,outcome,[14],inactive
same,Potency,[15],inactive
O=C(Nc1ccccc1)OCC(CN1CCCCC1)OC(=O)Nc1ccccc1 (stereo not drawn),Potency,[1],inactive
same,Potency,[2],inactive
same,"fluorescence, relative to Rose Bengal",[4],-0.654% [at 18.6 µM]
same,"fluorescence, % of fluorescein control",[5],0.0386% [at 18.6 µM]
same,"fluorescence, % of triamterene",[6],0.0079% [at 18.6 µM]
same,"fluorescence, % of fluorescent control",[7],0.0612% [at 18.6 µM]
same,"fluorescence, % of fluorescein",[8],0.0795% [at 18.6 µM]
same,"fluorescence, % of fluorescent control",[9],-0.0858% [at 18.6 µM]
same,activity change,[10],0.0431% [at 18.6 µM]
same,"fluorescence, % of fluorescent control",[11],0.0296% [at 18.6 µM]
same,"fluorescence, % of Rose Bengal",[12],0.0349% [at 18.6 µM]
same,"fluorescence, % of fluorescent control",[13],-0.044% [at 18.6 µM]
same,"fluorescence, % of fluorescein control",[14],0.0354% [at 18.6 µM]
same,"fluorescence, % of fluorescent control",[15],-0.0488% [at 18.6 µM]
same,Potency,[16],inactive
same,Potency,[17],inactive
CCCCOCCOCCOCCOCCO,Potency,[1],inactive
same,Potency,[2],inactive
same,Potency,[3],inactive
same,Potency,[18],inactive
same,outcome,[4],inactive
same,outcome,[5],inactive
same,Potency,[6],inactive
same,outcome,[7],inactive
same,outcome,[8],inactive
same,Potency,[9],inactive
same,outcome,[11],inactive
same,outcome,[12],inactive
same,outcome,[14],inactive
same,Potency,[15],inactive
COCCCCCCCCOCCC[Si](C)(O[Si](C)(C)C)O[Si](C)(C)C,Potency,[1],inactive
same,outcome,[4],inactive
same,outcome,[5],inactive
same,Potency,[6],inactive
same,outcome,[7],inactive
same,outcome,[8],inactive
same,outcome,[11],inactive
same,Potency,[13],inactive
same,Potency,[15],inactive
CCCCCOC(=O)c1ccc(O)cc1,Potency,[19],inactive
same,outcome,[4],inactive
same,outcome,[5],inactive
same,Potency,[6],inactive
same,outcome,[7],inactive
same,outcome,[8],inactive
same,outcome,[10],inactive
same,outcome,[11],inactive
same,outcome,[12],inactive
same,Potency,[13],inactive
same,Potency,[15],inactive
CC(C)NCC(O)c1cc(O)cc(O)c1 (stereo not drawn),Potency,[1],inactive
same,Potency,[2],inactive
same,Potency,[3],inactive
same,outcome,[5],inactive
same,Potency,[6],inactive
same,outcome,[7],inactive
same,outcome,[8],inactive
same,Potency,[9],inactive
same,outcome,[11],inactive
same,outcome,[12],inactive
same,Potency,[13],inactive
same,outcome,[14],inactive
same,Potency,[15],inactive
CCOc1nc2cccc(C(=O)O)c2n1Cc1ccc(-c2ccccc2-c2nn[nH]n2)cc1,Potency,[1],inactive
same,Potency,[2],inactive
same,Potency,[3],inactive
same,outcome,[4],inactive
same,outcome,[5],inactive
same,Potency,[6],inactive
same,outcome,[7],inactive
same,outcome,[8],inactive
same,Potency,[9],inactive
same,outcome,[10],inactive
same,outcome,[11],inactive
same,outcome,[12],inactive
same,Potency,[13],inactive
same,outcome,[14],inactive
same,Potency,[15],inactive
NC(N)=N/N=C/c1c(Cl)cccc1Cl,Potency,[1],inactive
same,Potency,[3],inactive
same,outcome,[4],inactive
same,outcome,[5],inactive
same,Potency,[6],inactive
same,outcome,[7],inactive
same,outcome,[8],inactive
same,Potency,[9],inactive
same,outcome,[11],inactive
same,Potency,[13],inactive
same,outcome,[14],inactive
same,Potency,[15],inactive
CCOC(=O)CC(C)C,Potency,[1],inactive
same,Potency,[2],inactive
same,Potency,[3],inactive
same,outcome,[4],inactive
same,outcome,[5],inactive
same,Potency,[6],inactive
same,outcome,[7],inactive
same,outcome,[8],inactive
same,outcome,[10],inactive
same,outcome,[11],inactive
same,outcome,[12],inactive
same,Potency,[13],inactive
same,outcome,[14],inactive
same,Potency,[15],inactive
same,Potency,[16],inactive
same,Potency,[17],inactive
O=[N+]([O-])c1cccc(Cl)c1Cl,Potency,[1],inactive
same,Potency,[2],inactive
same,Potency,[3],inactive
same,Potency,[18],inactive
same,outcome,[4],inactive
same,outcome,[5],inactive
same,Potency,[6],inactive
same,outcome,[7],inactive
same,outcome,[8],inactive
same,Potency,[9],inactive
same,outcome,[10],inactive
same,outcome,[11],inactive
same,outcome,[12],inactive
same,Potency,[13],inactive
same,outcome,[14],inactive
same,Potency,[15],inactive
same,Potency,[16],inactive
Cc1ccc(C(N)=O)cc1N,Potency,[1],inactive
same,Potency,[2],inactive
same,Potency,[3],inactive
same,Potency,[18],inactive
same,outcome,[5],inactive
same,Potency,[6],inactive
same,outcome,[7],inactive
same,outcome,[8],inactive
same,Potency,[9],inactive
same,outcome,[10],inactive
same,outcome,[11],inactive
same,outcome,[12],inactive
same,Potency,[13],inactive
same,outcome,[14],inactive
same,Potency,[15],inactive
same,Potency,[17],inactive
CCCCCOC(=O)COc1cc(N2C(=O)C3=C(CCCC3)C2=O)c(F)cc1Cl,Potency,[1],inactive
same,Potency,[2],inactive
same,Potency,[3],inactive
same,outcome,[5],inactive
same,Potency,[6],inactive
same,outcome,[7],inactive
same,outcome,[8],inactive
same,Potency,[9],inactive
same,outcome,[10],inactive
same,outcome,[11],inactive
same,outcome,[12],inactive
same,Potency,[13],inactive
same,Potency,[15],inactive
same,Potency,[16],inactive
same,Potency,[17],inactive
S=C(S)NCCNC(=S)S,Potency,[1],inactive
same,Potency,[2],inactive
same,Potency,[3],inactive
same,outcome,[4],inactive
same,outcome,[5],inactive
same,Potency,[6],inactive
same,outcome,[7],inactive
same,outcome,[8],inactive
same,Potency,[9],inactive
same,outcome,[11],inactive
same,outcome,[12],inactive
same,Potency,[13],inactive
same,outcome,[14],inactive
same,Potency,[15],inactive
same,Potency,[16],inactive
same,Potency,[17],inactive
CC(C)(C)c1cc(O)c(C(C)(C)C)cc1O,Potency,[1],inactive
same,Potency,[3],inactive
same,Potency,[18],6.11 µM (active)
same,outcome,[5],inactive
same,Potency,[6],inactive
same,outcome,[7],inactive
same,outcome,[8],inactive
same,Potency,[9],inactive
same,outcome,[11],inactive
same,outcome,[12],inactive
same,Potency,[13],inactive
same,outcome,[14],inactive
same,Potency,[15],inactive
same,Potency,[16],inactive
O=C(Cl)c1ccc([N+](=O)[O-])cc1,Potency,[1],inactive
same,Potency,[2],inactive
same,Potency,[3],inactive
same,outcome,[4],inactive
same,outcome,[5],inactive
same,Potency,[6],inactive
same,outcome,[7],inactive
same,outcome,[8],inactive
same,Potency,[9],inactive
same,outcome,[10],inactive
same,outcome,[11],inactive
same,Potency,[13],inactive
same,outcome,[14],inactive
same,Potency,[15],inactive
same,Potency,[16],inactive
same,Potency,[17],inactive
Cc1cc(O)ccc1N,Potency,[1],inactive
same,Potency,[2],inactive
same,outcome,[4],inactive
same,outcome,[5],inactive
same,Potency,[6],inactive
same,outcome,[7],inactive
same,outcome,[8],inactive
same,Potency,[9],inactive
same,outcome,[10],inactive
same,outcome,[11],inactive
same,outcome,[12],inactive
same,Potency,[13],inactive
same,Potency,[15],inactive
same,Potency,[16],inactive
